Bioassay records: PubChem, several laboratories
Shown are actives, neighbours in structure and some others; about 2.9% of the full set was active somewhere.
KKLEB cytotox: reduces viability of KKLEB cystic fibrosis airway cells. KKLEB CF airway cells viability, ATPlite luminescence, overnight; active compounds read low; cells stimulated with P. aeruginosa culture filtrate. activity change (cytotoxicity), % at 5 µM. hit rate 0.36% among 360,000;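 active = corrected activity change at or below -50% at 5 µM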
LMP1 NFkB inh: reduces LMP1-driven NF-kappaB luciferase signal | inhibition, % at 12.5 µM | AID 504558 | LMP1-induced NF-kappaB luciferase reporter cells, luminescence | hit rate 0.69% among 350,000; in the data active = inhibition above about 41%; inconclusive = no clear call, values can overlap the other calls
Shn3 3UTR inh: inhibitors of Schnurri-3 3'UTR reporter in osteoblasts | hit rate 0.52% among 360,000 | Clone20 osteoblast Shn3 3'UTR firefly luciferase, 24 h | inhibition, % at 12.5 µM;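 active = mean inhibition of at least 75% with every replicate also reaching 75%; inconclusive = mean inhibition at least 75% but some replicate below; inactive = mean inhibition below 75%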
Peg3 prom inh: inhibitors of Peg3 promoter. HeLa PEG-Prom luciferase reporter, luminescence, overnight. inhibition, % at 20 µM. hit rate 1.7% among 360,000. AID 588405;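 active = inhibition of at least 50% at 20 µM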
CF NFkB inh: inhibitors of cystic fibrosis induced NF-kB | hit rate 0.86% among 360,000 | inhibition, % at 5 µM | KKLEB NF-kB-GFP reporter, PAF-induced, GFP fluorescence overnight;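 active = at least 50% inhibition at 5 µM, scaled per plate between neutral and stimulator controls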;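 also: PAF is a Pseudomonas aeruginosa culture filtrate used as stimulus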
MITF TRPM1 inh: MITF TRPM1 promoter inhibition in SK-MEL-5 cells | SK-MEL-5 TRPM1 promoter luciferase, 24 h | inhibition, % at 12.5 µM | hit rate 0.83% among 330,000 | AID 488899;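 active = mean inhibition across replicates of 60% or more, whatever share of single replicates reaches that level; inconclusive = some that reach 60%, reason not given; inactive = mean inhibition across replicates below 60%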
CF NFkB inh conf: confirmation of cystic fibrosis induced NF-kB inhibitors; inhibition, % at 5 µM; hit rate 64% among 1,300; KKLEB CF airway cells, PAF-induced NF-kB-GFP fluorescence, overnight; shares compounds with CF NFkB inh; in the data active = inhibition above about 40%;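 also: stimulus PAF is a Pseudomonas aeruginosa filtrate and not platelet activating factor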
A number is an active result.

`CC1CC(=Cc2ccc(N)cc2)C(=O)O1` (centres undefined) gave KKLEB cytotox inactive, LMP1 NFkB inh inactive, Shn3 3UTR inh inactive, Peg3 prom inh inactive, CF NFkB inh inactive and MITF TRPM1 inh inactive.
`COc1ccc(S(=O)(=O)N2CCCCC2)cc1NC(=O)c1ccc([N+](=O)[O-])o1` gave KKLEB cytotox inactive, LMP1 NFkB inh inactive, Shn3 3UTR inh inactive, Peg3 prom inh inactive, CF NFkB inh 75, MITF TRPM1 inh 85 and CF NFkB inh conf inactive.
For COc1ccc(/C=C/C(=O)c2ccc([N+](=O)[O-])o2)cc1 the results were KKLEB cytotox inactive, LMP1 NFkB inh inactive, Shn3 3UTR inh inactive, Peg3 prom inh 101, CF NFkB inh 51 and CF NFkB inh conf inactive.
Screening CC1(C)Cc2c(ccc3ccccc23)C(=O)N1 returned KKLEB cytotox inactive, LMP1 NFkB inh inactive, Shn3 3UTR inh inactive, Peg3 prom inh inactive, CF NFkB inh 69, MITF TRPM1 inh inactive and CF NFkB inh conf 78.
For CN(Cc1ccc(F)cc1)C(=O)C(Cc1ccccc1)NC(=O)c1ccccc1 (centres undefined) the results were KKLEB cytotox inactive, LMP1 NFkB inh inactive, Shn3 3UTR inh inactive, Peg3 prom inh inactive, CF NFkB inh inactive and MITF TRPM1 inh inactive.
Screening COc1ccc(Cl)cc1NC(=O)CN(C)CC(=O)NCc1cccs1 returned KKLEB cytotox inactive, LMP1 NFkB inh inactive, Shn3 3UTR inh inactive, Peg3 prom inh inactive and CF NFkB inh inactive.
CCOC(=O)c1c(-c2ccc(C)cc2)csc1NC(=O)c1ccc(N2C(=O)CCC2=O)cc1 was read as KKLEB cytotox inactive, LMP1 NFkB inh inactive, Shn3 3UTR inh inactive, Peg3 prom inh inactive, CF NFkB inh 58, MITF TRPM1 inh inactive and CF NFkB inh conf 55.
`O=C(NCCN1CCN(c2ccccc2)CC1)c1cccc(Br)c1` gave KKLEB cytotox inactive, LMP1 NFkB inh inactive, Shn3 3UTR inh inactive, Peg3 prom inh inactive, CF NFkB inh 52, MITF TRPM1 inh inactive and CF NFkB inh conf 53.
For OCc1ccccc1-c1cnc2sc(NCc3ccc(F)cc3)nn12 the results were KKLEB cytotox inactive, Shn3 3UTR inh inactive, Peg3 prom inh inactive and CF NFkB inh inactive.
For Cc1ccc(-c2n[nH]c(=S)n2/N=C/c2ccncc2)cc1 the results were KKLEB cytotox inactive, LMP1 NFkB inh inactive, Shn3 3UTR inh inactive, Peg3 prom inh inactive, CF NFkB inh 56, MITF TRPM1 inh inactive and CF NFkB inh conf 85.
Screening CC(=O)c1ccc2c(c1)N(Cc1ccccc1)C(=O)C(C)S2 (centres undefined) returned KKLEB cytotox inactive, Shn3 3UTR inh inactive, Peg3 prom inh inactive and CF NFkB inh inactive.
`O=C(NNC(=O)c1cccc(S(=O)(=O)Nc2ccccc2F)c1)c1ccncc1` gave KKLEB cytotox inactive, LMP1 NFkB inh inactive, Shn3 3UTR inh inactive, Peg3 prom inh inactive and CF NFkB inh inactive.
Cc1cc(C)c(C(=O)/C=C/c2ccc(C(C)C)cc2)c(=O)[nH]1 was read as KKLEB cytotox inactive, LMP1 NFkB inh inactive, Shn3 3UTR inh inactive, Peg3 prom inh 68, CF NFkB inh 59, MITF TRPM1 inh inactive and CF NFkB inh conf 53.
Screening CC(=O)C1=C(c2cccc([N+](=O)[O-])c2)N(C(C)=O)n2c(C)nnc2S1 returned KKLEB cytotox inactive, LMP1 NFkB inh inactive, Shn3 3UTR inh inactive, Peg3 prom inh inactive, CF NFkB inh 51.8, MITF TRPM1 inh inactive and CF NFkB inh conf inactive.
CC(C)(C)n1c(O)c2n(c1=O)Cc1ccccc1N=C2c1ccccc1 was read as KKLEB cytotox inactive, Shn3 3UTR inh inactive, Peg3 prom inh inactive and CF NFkB inh inactive.
Screening CC(NS(=O)(=O)c1cccc(C(=O)N(C)Cc2ccc(N3CCOCC3)cc2)c1)c1ccccc1 (centres undefined) returned KKLEB cytotox inactive, LMP1 NFkB inh inactive, Shn3 3UTR inh inactive, Peg3 prom inh inactive and CF NFkB inh inactive.
Screening CNc1ccc2ncc(-c3ccc(OC)c(OC)c3)n2n1 returned KKLEB cytotox inactive, Shn3 3UTR inh inactive, Peg3 prom inh inactive, CF NFkB inh 76 and CF NFkB inh conf 104.
Screening C[C@H](O)[C@@H]1C(=O)N2CCc3ccc(-c4ccccc4)cc3[C@@H]2C[C@@H]1N(C)C(=S)Nc1ccc(F)cc1 returned KKLEB cytotox inactive, LMP1 NFkB inh inactive, Shn3 3UTR inh inactive, Peg3 prom inh inactive and CF NFkB inh inactive.
Screening O=C1NC(=S)N/C1=C\c1cccnc1 returned KKLEB cytotox inactive, LMP1 NFkB inh inactive, Shn3 3UTR inh inactive, Peg3 prom inh inactive, CF NFkB inh 54, MITF TRPM1 inh inactive and CF NFkB inh conf 64.
COc1cccc(-c2nc3n(n2)CCc2ccccc2-3)c1 was read as KKLEB cytotox inactive, LMP1 NFkB inh inactive, Shn3 3UTR inh inactive, Peg3 prom inh inactive and CF NFkB inh inactive.
Cc1cccc(NC2=C(NC(=O)c3ccccc3)C(=O)c3ccccc3C2=O)c1 was read as KKLEB cytotox inactive, LMP1 NFkB inh inactive, Shn3 3UTR inh inactive, Peg3 prom inh inactive, CF NFkB inh inactive and MITF TRPM1 inh inconclusive.
`Oc1ccc(C[C@H]2CNC(=S)N2CC2CCCN2C[C@H](Cc2ccc(O)cc2)N2C[C@H](Cc3ccc(O)cc3)N(CC3CCCCC3)C2=S)cc1` (some centres undefined) gave KKLEB cytotox inactive, LMP1 NFkB inh inactive, Shn3 3UTR inh inactive, Peg3 prom inh inactive, CF NFkB inh 59, MITF TRPM1 inh inactive and CF NFkB inh conf 59.
O=S1(=O)CC=C(CSC(=S)NC2CCS(=O)(=O)C2)C1 (centres undefined) was read as KKLEB cytotox inactive, LMP1 NFkB inh inactive, Shn3 3UTR inh inactive, Peg3 prom inh 57, CF NFkB inh 51, MITF TRPM1 inh inactive and CF NFkB inh conf 96.
Screening CCN(CC)CCN1CNC(=S)NC1 returned KKLEB cytotox inactive, LMP1 NFkB inh inactive, Shn3 3UTR inh inactive, Peg3 prom inh inactive and CF NFkB inh inactive.
Screening Cc1ccccc1Oc1ccc2c(c1)[C@@H]1C[C@H]3[C@@H](C(=O)N1CC2)[C@H](C)ON3C returned KKLEB cytotox inactive, LMP1 NFkB inh inactive, Shn3 3UTR inh inactive, Peg3 prom inh inactive, CF NFkB inh inactive and MITF TRPM1 inh inactive.
